Structures can show the parent of a compound that is named as a salt. A value given as a limit tells only on which side of the number the result lay.

The subject of the assay is thyroid hormone receptor (endogenous TRα and TRβ). More on the design: species or system GH3-TRE-Luc (rat pituitary); GH3-TRE-Luc luciferase reporter, antagonist mode against 1 nM T3, loss of signal, qHTS. The conditions noted are these: read-out: Average AC50 (uM) GH3-TRE-Antag, antagonist mode, 1 nM T3, no GH3 cytotoxicity hit.
With `CN(C)c1ccc(O)c2c1C[C@H]1C[C@H]3[C@H](N(C)C)C(O)=C(C(N)=O)C(=O)[C@@]3(O)C(O)=C1C2=O` [Minocycline hydrochloride], the AC50 is 44.9 µM.
To `CC(C)Oc1cccc(NC(=O)c2ccccc2C(F)(F)F)c1` [Flutolanil] belongs above 90 µM.
Under `O=C1CCCCCCCCCCOCCCCO1` [12-Oxahexadecanolide] stands 43.5 µM; under `Clc1cc(Cl)c2c(c1)N=C1CCCCCN1C2` [1,3-dichloro-6,7,8,9,10,12-hexahydroazepino[2,1-b]quinazoline hydrochloride (1:1)], 40.1 µM.
Regarding `CCC(=O)Nc1ccc(Cl)c(Cl)c1` [Propanil], the AC50 was 92.4 µM.
Take `CC/C=C\CC/C=C/C=O` [trans-2,cis-6-Nonadienal]: the AC50 was found to be 69.9 µM.
`c1ccc2sc(SN(C3CCCCC3)C3CCCCC3)nc2c1` [N,N-Dicyclohexyl-2-benzothiazolesulfenamide]: the AC50 came to 33.2 µM.
As to `COc1ccc(C(=O)c2ccccc2O)c(O)c1` [2,2'-Dihydroxy-4-methoxybenzophenone], the AC50 was above 20 µM.
Take `c1cnc2cc3c(cc2n1)[C@@H]1CNC[C@H]3C1` [Varenicline dihydrochloride]: the AC50 amounted to 63.5 µM.
Turning to `CC1(C)C2=CCCC(C)(C)[C@]23CC[C@H]1C3` [(-)-Isolongifolene], the AC50 was determined as 54.9 µM.
Consider `CCC(C)(C)C(=O)OC1=C(c2ccc(Cl)cc2Cl)C(=O)OC12CCCCC2` [Spirodiclofen], for which the concentration at half-maximal activity (AC50) amounted to 51.5 µM.
To `CC1(C)[C@H](C(=O)O[C@H](C#N)c2cccc(Oc3ccccc3)c2)[C@@H]1C=C(Cl)Cl` [alpha-Cypermethrin] belongs above 90 µM; to `C#CCC(Cc1cnc2nc(N)nc(N)c2n1)c1ccc(C(=O)N[C@@H](CCC(=O)O)C(=O)O)cc1` (some centres unmarked) [Pralatrexate], 0.687 µM; to `CC(C(=O)O)c1ccc(C2CCCCC2)c2ccccc12` (centres unmarked) [Quadrisol], 35.8 µM.
Under `CC[C@@]1(O)C(=O)OCc2c1cc1n(c2=O)Cc2cc3c(CN(C)C)c(O)ccc3nc2-1` [Topotecan hydrochloride] stands 2.45 µM.
Under `CCN(CC)c1ccc(C(=O)c2ccccc2C(=O)O)c(O)c1` [2-[4-(Diethylamino)-2-hydroxybenzoyl]benzoic acid] stands 43.7 µM; under `Nc1ccc(C(=O)OCCCOC(=O)c2ccc(N)cc2)cc1` [Propane-1,3-diyl bis(4-aminobenzoate)], 59.8 µM.
In the case of `CC(=O)[C@H]1[C@H](C#N)C[C@H]2[C@@H]3CC=C4C[C@@H](O)CC[C@]4(C)[C@H]3CC[C@@]21C` [Pregnenolone carbonitrile], the AC50 amounted to 13.1 µM.
With `C/C=C1\C(=O)C[C@H]2[C@@H]3CCC4=CC(=O)CC[C@]4(C)[C@H]3CC[C@]12C` [Guggulsterone Z], the AC50 turned out to be 39.2 µM.
Regarding `CN1[C@@H](CC(=O)c2ccccc2)CCC[C@H]1C[C@H](O)c1ccccc1` [Lobeline], the AC50 was determined as 29.3 µM.
Under `CCN(CCCc1ccccc1)CCCc1ccccc1` [Alverine citrate] stands 10.8 µM; under `CC1(C)S[C@@H]2[C@H](NC(=O)[C@H](N)c3ccccc3)C(=O)N2[C@H]1C(=O)OC1OC(=O)c2ccccc21` (some centres unmarked) [Talampicillin hydrochloride], above 20 µM.
On to `N=C(N)NC(=N)NCCc1ccccc1` [Phenformin hydrochloride], for which the concentration at half-maximal activity (AC50) is above 20 µM.
To `CC(=O)O[C@]1(C(C)=O)CC[C@H]2[C@@H]3C=C(C)C4=CC(=O)CC[C@]4(C)[C@H]3CC[C@@]21C` [Megestrol acetate] belongs above 20 µM; to `O=c1[nH]c(=O)n([C@H]2C[C@H](O)[C@@H](CO)O2)cc1F` [Floxuridine], 4.49 µM.
Under `CC(=O)CC/C=C(\C)CC/C=C(\C)CC/C=C(\C)CCC=C(C)C` [Teprenone] stands 33.9 µM.
Under `CCCCCCCCCCCCCCC(Br)C(=O)O` (centres unmarked) [2-Bromohexadecanoic acid] stands 53.6 µM.
In the case of `COC(=O)[C@H]1[C@H]2C[C@@H]3c4[nH]c5cc(OC)ccc5c4CCN3C[C@H]2C[C@@H](OC(=O)/C=C/c2cc(OC)c(OC)c(OC)c2)[C@@H]1OC` [Rescinnamine], the AC50 came out at 21 µM.
To `CCn1c2ccccc2c2cc(N)ccc21` [3-Amino-9-ethylcarbazole hydrochloride] belongs 46.6 µM.

In general, AC50 refers to the concentration at which the activity in the assay is half-maximal.
